The inhibition is the change of the read-out against control, counted positive when it falls.

Six molecules from ChEMBL document CHEMBL1961873, “Compounds: GSK PKIS; Assays: Nanosyn kinase panel” (2012) can be followed below.

Experiment [1] concerns the target Glycogen synthase kinase-3 beta (Homo sapiens) (UniProt P49841). Conditions: at 1 µM.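 Note: reported values are mean percent inhibition of GSK3B.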
Experiment [2] addresses Homeodomain-interacting protein kinase 1 (Homo sapiens) (UniProt Q86Z02). Conditions: at 0.1 µM.
Experiment [3] has the same target. Particulars: at 1 µM.
Experiment [4] has as its target T1, Homeodomain-interacting protein kinase 4 (Homo sapiens) (UniProt Q8NE63).
T1 sequence (whole entry): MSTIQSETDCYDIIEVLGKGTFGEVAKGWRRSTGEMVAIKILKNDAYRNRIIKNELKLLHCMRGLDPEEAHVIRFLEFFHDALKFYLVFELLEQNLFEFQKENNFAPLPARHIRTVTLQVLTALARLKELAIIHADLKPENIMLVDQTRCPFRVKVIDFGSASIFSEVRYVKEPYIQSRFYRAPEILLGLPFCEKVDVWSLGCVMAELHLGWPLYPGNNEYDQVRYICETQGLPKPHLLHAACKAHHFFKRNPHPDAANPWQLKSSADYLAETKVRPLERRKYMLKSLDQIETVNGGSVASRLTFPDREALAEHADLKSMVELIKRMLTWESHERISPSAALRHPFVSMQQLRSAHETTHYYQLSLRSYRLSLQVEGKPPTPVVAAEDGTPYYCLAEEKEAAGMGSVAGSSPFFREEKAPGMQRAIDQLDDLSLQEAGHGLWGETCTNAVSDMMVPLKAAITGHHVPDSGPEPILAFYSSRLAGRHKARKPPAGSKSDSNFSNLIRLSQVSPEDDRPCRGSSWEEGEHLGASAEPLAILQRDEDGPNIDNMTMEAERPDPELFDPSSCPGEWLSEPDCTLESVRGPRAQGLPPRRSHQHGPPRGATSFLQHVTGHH
Particulars: at 0.1 µM.

For experiment [5], the target named is T1, Homeodomain-interacting protein kinase 4 (Homo sapiens). Particulars: at 1 µM.
Experiment [6] addresses Mitogen-activated protein kinase 9 (Homo sapiens) (UniProt P45984). Conditions: at 0.1 µM.
The target is the same in experiment [7]. Particulars: at 1 µM.
Experiment [8] deals with Mitogen-activated protein kinase 1 (Homo sapiens) (UniProt P28482). Particulars: at 0.1 µM.
Sequence of Mitogen-activated protein kinase 1 (Homo sapiens) (P28482 whole entry): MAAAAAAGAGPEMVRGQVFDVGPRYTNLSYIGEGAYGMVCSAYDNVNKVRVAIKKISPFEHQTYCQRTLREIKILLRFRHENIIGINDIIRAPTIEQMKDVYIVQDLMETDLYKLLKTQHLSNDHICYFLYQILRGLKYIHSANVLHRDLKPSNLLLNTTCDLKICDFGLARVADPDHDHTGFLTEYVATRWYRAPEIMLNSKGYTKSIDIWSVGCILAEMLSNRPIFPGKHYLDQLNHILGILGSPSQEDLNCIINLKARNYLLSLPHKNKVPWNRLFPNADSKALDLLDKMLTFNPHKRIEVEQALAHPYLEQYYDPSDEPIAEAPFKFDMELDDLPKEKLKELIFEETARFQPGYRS
The target is the same in experiment [9]. Conditions: at 1 µM.
Experiment [10] has as its target Mitogen-activated protein kinase 3 (Homo sapiens) (UniProt P27361). Conditions: at 0.1 µM.
Experiment [11] has the same target. Conditions: at 1 µM.
For experiment [12], the target named is SRSF protein kinase 3 (Homo sapiens) (UniProt Q9UPE1). Particulars: at 0.1 µM.
Sequence of SRSF protein kinase 3 (Homo sapiens) (Q9UPE1 whole entry): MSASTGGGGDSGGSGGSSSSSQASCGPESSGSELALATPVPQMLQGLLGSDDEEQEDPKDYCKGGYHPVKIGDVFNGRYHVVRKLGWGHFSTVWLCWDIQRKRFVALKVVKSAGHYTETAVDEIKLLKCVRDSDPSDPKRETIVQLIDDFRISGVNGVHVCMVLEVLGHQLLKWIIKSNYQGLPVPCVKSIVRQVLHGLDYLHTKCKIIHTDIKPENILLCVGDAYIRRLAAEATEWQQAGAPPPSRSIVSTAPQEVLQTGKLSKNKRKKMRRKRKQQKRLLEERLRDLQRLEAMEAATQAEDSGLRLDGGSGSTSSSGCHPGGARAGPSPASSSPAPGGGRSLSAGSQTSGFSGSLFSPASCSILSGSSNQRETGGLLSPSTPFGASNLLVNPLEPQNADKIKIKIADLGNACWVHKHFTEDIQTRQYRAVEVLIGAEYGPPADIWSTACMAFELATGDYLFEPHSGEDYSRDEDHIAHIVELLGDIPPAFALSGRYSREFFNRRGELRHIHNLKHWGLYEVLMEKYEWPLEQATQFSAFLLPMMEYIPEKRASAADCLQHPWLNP
For experiment [13] the target is unchanged. Particulars: at 1 µM.
Experiment [14] concerns the target Mitogen-activated protein kinase 14 (Homo sapiens) (UniProt Q16539). Particulars: at 0.1 µM.
Experiment [15] shares this target. Conditions: at 1 µM.
In experiment [16] the target is Mitogen-activated protein kinase 11 (Homo sapiens) (UniProt Q15759). Conditions: at 0.1 µM.
Sequence of Mitogen-activated protein kinase 11 (Homo sapiens) (Q15759 whole entry): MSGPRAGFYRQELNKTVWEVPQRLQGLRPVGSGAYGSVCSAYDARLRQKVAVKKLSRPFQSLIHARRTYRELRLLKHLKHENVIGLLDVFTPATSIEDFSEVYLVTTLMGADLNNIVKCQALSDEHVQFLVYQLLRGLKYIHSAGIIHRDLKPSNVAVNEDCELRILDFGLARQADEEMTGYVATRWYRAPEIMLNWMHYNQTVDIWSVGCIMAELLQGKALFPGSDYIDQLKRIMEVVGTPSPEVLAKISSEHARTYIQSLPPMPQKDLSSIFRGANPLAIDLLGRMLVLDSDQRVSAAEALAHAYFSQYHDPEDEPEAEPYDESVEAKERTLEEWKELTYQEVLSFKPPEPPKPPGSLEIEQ
Experiment [17] shares this target. Conditions: at 1 µM.
Experiment [18] concerns the target T2, Mitogen-activated protein kinase 13 (Homo sapiens) (UniProt O15264).
T2 sequence (whole entry): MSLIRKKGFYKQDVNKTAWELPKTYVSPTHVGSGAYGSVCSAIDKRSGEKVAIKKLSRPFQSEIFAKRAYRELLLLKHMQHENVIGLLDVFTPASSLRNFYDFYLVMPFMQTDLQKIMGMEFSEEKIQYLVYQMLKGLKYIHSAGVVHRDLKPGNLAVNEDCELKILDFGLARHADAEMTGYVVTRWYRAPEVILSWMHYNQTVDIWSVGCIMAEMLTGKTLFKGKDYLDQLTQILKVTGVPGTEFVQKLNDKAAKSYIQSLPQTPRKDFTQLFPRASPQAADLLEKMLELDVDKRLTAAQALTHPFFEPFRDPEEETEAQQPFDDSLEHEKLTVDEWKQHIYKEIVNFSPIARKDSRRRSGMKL
Conditions: at 0.1 µM.

For experiment [19], the target named is T2, Mitogen-activated protein kinase 13 (Homo sapiens). Particulars: at 1 µM.
The target of experiment [20] is T3, Mitogen-activated protein kinase 12 (Homo sapiens) (UniProt P53778).
T3 sequence (whole entry): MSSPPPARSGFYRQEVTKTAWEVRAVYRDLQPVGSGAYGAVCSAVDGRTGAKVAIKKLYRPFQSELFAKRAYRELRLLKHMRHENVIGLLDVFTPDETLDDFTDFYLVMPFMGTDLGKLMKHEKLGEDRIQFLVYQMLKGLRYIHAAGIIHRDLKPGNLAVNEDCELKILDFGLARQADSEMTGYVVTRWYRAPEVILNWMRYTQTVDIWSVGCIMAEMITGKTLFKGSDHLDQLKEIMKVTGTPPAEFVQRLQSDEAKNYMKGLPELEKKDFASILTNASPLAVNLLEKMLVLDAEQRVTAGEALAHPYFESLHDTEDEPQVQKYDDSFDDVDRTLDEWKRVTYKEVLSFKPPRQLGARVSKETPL
Conditions: at 0.1 µM.

Sequence of Glycogen synthase kinase-3 beta (Homo sapiens) (P49841 whole entry, looked up): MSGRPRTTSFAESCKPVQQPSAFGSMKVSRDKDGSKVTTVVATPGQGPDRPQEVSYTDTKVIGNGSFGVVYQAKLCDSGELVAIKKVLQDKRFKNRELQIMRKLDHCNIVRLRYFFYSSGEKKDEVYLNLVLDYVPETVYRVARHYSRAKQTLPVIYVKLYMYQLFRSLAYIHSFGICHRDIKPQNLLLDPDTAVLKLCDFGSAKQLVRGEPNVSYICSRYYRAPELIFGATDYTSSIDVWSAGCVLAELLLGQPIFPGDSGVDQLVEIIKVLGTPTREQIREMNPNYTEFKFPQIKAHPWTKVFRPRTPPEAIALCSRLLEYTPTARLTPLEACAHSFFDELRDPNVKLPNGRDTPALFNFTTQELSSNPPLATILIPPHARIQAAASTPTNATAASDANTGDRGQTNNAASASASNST
Sequence of Mitogen-activated protein kinase 14 (Homo sapiens) (Q16539 whole entry): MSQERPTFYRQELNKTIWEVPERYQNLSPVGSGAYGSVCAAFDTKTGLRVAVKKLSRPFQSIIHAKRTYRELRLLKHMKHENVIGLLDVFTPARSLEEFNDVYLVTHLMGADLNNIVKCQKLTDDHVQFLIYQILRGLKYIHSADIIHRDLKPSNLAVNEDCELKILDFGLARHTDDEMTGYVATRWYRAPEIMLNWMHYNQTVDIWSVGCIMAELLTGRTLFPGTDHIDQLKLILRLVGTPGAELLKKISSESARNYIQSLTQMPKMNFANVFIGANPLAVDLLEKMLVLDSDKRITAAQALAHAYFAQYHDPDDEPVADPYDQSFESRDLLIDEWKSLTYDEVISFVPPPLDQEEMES
Sequence of Homeodomain-interacting protein kinase 1 (Homo sapiens) (Q86Z02 whole entry, looked up): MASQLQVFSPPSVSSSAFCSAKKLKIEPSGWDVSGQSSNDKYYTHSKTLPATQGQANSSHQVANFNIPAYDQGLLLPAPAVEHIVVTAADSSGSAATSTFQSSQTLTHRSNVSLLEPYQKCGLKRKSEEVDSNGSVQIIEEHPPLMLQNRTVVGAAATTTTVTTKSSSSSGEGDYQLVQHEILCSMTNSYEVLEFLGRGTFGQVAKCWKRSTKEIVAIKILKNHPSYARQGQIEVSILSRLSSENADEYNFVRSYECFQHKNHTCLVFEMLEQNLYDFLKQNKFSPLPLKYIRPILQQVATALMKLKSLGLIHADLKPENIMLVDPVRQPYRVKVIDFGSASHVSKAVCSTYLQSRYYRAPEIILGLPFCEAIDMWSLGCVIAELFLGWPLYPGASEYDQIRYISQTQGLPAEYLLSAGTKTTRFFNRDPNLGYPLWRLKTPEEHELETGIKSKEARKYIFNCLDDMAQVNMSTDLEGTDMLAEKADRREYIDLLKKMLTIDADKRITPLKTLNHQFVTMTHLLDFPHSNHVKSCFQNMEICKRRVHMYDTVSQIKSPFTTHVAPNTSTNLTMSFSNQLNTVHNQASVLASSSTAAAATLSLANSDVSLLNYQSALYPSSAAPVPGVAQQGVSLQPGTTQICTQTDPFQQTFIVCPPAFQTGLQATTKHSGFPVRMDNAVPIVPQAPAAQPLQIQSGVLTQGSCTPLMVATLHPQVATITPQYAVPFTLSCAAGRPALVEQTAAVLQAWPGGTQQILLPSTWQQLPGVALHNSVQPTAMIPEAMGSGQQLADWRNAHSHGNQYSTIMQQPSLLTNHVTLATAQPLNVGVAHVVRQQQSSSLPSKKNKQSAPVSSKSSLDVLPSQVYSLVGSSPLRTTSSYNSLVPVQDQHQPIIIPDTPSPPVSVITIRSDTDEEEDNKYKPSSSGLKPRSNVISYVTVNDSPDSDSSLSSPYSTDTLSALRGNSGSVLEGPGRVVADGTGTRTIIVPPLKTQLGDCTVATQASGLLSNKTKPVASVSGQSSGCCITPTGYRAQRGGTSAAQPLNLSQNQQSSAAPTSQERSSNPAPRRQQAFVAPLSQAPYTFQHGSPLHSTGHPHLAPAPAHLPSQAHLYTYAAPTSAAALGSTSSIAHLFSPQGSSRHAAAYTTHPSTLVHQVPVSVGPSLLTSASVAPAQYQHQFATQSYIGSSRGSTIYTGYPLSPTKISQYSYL
Sequence of Mitogen-activated protein kinase 3 (Homo sapiens) (P27361 whole entry): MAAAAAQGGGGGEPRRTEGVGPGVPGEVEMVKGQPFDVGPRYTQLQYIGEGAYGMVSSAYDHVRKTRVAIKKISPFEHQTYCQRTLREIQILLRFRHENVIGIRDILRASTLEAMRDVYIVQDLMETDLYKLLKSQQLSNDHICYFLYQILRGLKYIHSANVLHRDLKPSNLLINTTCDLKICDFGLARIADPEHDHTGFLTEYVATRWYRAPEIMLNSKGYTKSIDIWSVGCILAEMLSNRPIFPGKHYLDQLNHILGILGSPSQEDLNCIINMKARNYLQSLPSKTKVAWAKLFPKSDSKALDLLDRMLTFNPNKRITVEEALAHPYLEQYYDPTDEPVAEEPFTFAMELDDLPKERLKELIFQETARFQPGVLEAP
Sequence of Mitogen-activated protein kinase 9 (Homo sapiens) (P45984 whole entry, looked up): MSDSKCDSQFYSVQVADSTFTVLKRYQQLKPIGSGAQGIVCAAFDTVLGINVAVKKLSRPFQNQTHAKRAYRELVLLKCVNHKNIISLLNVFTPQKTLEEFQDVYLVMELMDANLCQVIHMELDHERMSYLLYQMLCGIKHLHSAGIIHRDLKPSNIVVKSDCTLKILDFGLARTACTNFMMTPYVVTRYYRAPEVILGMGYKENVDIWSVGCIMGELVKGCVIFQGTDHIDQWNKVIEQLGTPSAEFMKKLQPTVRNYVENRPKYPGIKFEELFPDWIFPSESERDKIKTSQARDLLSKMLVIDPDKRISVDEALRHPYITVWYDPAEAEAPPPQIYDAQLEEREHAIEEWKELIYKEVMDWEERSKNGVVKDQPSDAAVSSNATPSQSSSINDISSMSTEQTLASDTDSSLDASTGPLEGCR

For `COc1cc(Nc2ncc3c(C)nc(-c4cccc(Oc5ccccc5)c4)n3n2)cc(OC)c1OC`, the inhibition in [1] turned out to be 0.75%; in experiment [2] it was 0.25%; in experiment [3], 10.8%; in experiment [4], 2.78%; in experiment [5] it was 7.44%; in experiment [6] it was 2.43%. Further, the inhibition in [7] was determined as 4.03%; in experiment [8], 2.11%; in experiment [9], 8.58%; in experiment [10], 4.14%; in experiment [11], 5.07%; in [12], 0.17%. Further, the inhibition in experiment [13] was determined as 1.56%; in experiment [14], 0.66%; in experiment [15], 4.12%; in [16] it was 0.51%; in experiment [17], 4.42%; in experiment [18], 0.98%. Further, the inhibition in [19] amounted to 2.5%; in [20], 0.18%.

On to `Fc1ccc(-c2nc3n(c2-c2ccncc2)CCS3)cc1`, for which the inhibition is 7.8% in experiment [1]; -4.87% in experiment [2]; -3.92% in experiment [3]; 0.39% in [4]; 1.1% in [5]; 7.66% in [6]. Further, the inhibition in [7] was 25.9%; in experiment [8], 3.06%; in experiment [9], 5.59%; in experiment [10], 2.96%; in experiment [11], 4.33%; in [12] it was -1.07%. The inhibition in experiment [13] was -0.89%; in experiment [14] it was 19.8%; in experiment [15], 67.4%; in experiment [16] it was 8.81%; in [17] it was 13.1%; in [18], 1.46%. Moreover, the inhibition was 5.36% in [19] and 1.62% in [20].

As for `CS(=O)(=O)CCNCc1ccc(-c2ccc3ncnc(Nc4ccc(OCc5ccccc5)c(Br)c4)c3c2)o1`, the inhibition was -1.69% in experiment [1]; -5.84% in [2]; -4.53% in [3]; 0.44% in experiment [4]; 2.6% in [5]; 2.5% in experiment [6]. Besides, the inhibition was 0.7% in experiment [7]; 5.3% in [8]; 4.08% in [9]; 5.25% in [10]; 4.46% in experiment [11]; -5.29% in [12]. Further, the inhibition in [13] is -0.77%; in experiment [14], 6.51%; in experiment [15], 5.46%; in experiment [16], 3.98%; in experiment [17], 5.45%; in experiment [18], 4.88%. Moreover, the inhibition is 3.53% in [19] and 3.43% in [20].

As to `COc1cccc(-n2cnc3c(N/N=C/c4ccncc4)ncnc32)c1`, the inhibition in experiment [1] was 32.4%; in [2] it was -2.33%; in [3], -0.32%; in experiment [4], -0.66%; in experiment [5] it was 3.74%; in experiment [6] it was -1.67%. The inhibition is -0.57% in [7]; -1.43% in experiment [8]; -0.07% in [9]; 0.83% in experiment [10]; 2.27% in experiment [11]; -0.93% in experiment [12]. The inhibition in experiment [13] is 0.28%; in experiment [14] it was 2.63%; in experiment [15] it was -0.98%; in experiment [16] it was 1.35%; in experiment [17], 0.89%; in experiment [18] it was -0.64%. Also, the inhibition in [19] is -2.04%; in experiment [20], -1.4%.

On to `COc1ccc2cc(-c3c(-c4ccncc4)nc(-c4ccc([S+](C)[O-])cc4C)n3C)ccc2c1` (stereo not given), for which the inhibition in experiment [1] is 14.7%; in experiment [2] it was 3.05%; in experiment [3] it was 6.01%; in experiment [4], 2.25%; in experiment [5] it was 5.99%; in experiment [6], 0.79%. In addition, the inhibition was 8.03% in [7]; -0.46% in [8]; -2.44% in [9]; 0.3% in experiment [10]; 0.97% in experiment [11]; -0.41% in experiment [12]. Besides, the inhibition in [13] is 0.96%; in experiment [14], 8.81%; in experiment [15] it was 8.45%; in [16], -1.91%; in [17], 9.09%; in experiment [18], 0.73%. Besides, the inhibition in experiment [19] was -0.19%; in experiment [20], -2.44%.

For the molecule `NC(=O)c1cc(-c2ccncc2)cc(-c2ccccc2)c1N`, the inhibition is 9.17% in experiment [1]; -1.44% in experiment [2]; -0.02% in [3]; 1.54% in [4]; 4.34% in experiment [5]; 5.97% in [6]. Also, the inhibition in experiment [7] is 6.49%; in experiment [8] it was 4%; in experiment [9], 6.15%; in experiment [10] it was 3.98%; in experiment [11] it was 5.5%; in experiment [12], -0.96%. Besides, the inhibition in [13] is -0.93%; in experiment [14], 6.9%; in experiment [15] it was 14.9%; in experiment [16], 6.98%; in [17], 14.8%; in [18], 2.69%. Also, the inhibition in experiment [19] worked out at 5.81%; in experiment [20], 0.76%.
